SMN2 splice up: qHTS Assay for Enhancers of SMN2 Splice Variant Expression | Potency, µM (highest dose often 46.1 µM), inactives show at the highest dose activity change, positive = activation, hits mostly activators | AID 1458, 2008 | HEK293 SMN2-luciferase splicing reporter, luminescence, 30-36 h | 2.8% of 210,000 active; also: % of control where 0% means no effect; nearly all actives have a fitted effect of over 55% in size
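HEK293 cells carry an SMN2 minigene-luciferase reporter in which exon 7 inclusion puts luciferase in frame. Cells were seeded at 2000 cells/well, attached for 10-12 hours, then exposed to compounds for 30-36 hours at 37C before ONE-Glo luminescence.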
FLuc modulator: qHTS profiling assay for firefly luciferase inhibitor/activator using purifed enzyme and Km concentrations of substrates (counterscreen for miR-21 project); Luciferin 4-monooxygenase (Photinus pyralis), P08659; purified FLuc, Km substrates, luminescence inhibition; Potency, µM (doses to about 57.5 µM), without a hit: at the highest dose activity change, negative = inhibition, actives largely listed as inhibitors; 6.9% of 360,000 active; AID 588342, 2011;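 also: plate controls were vehicle for no effect and reference inhibitor for full effect; nearly all actives have a fitted effect of over 55% in size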
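Biochemical qHTS of compounds, final roughly 60 µM downward over six points, against 10 nM purified firefly luciferase using Km concentrations of substrates (10 uM D-luciferin, 10 uM ATP) in Tris acetate pH 7.5 buffer; luminescence output.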
ELG1 genotox: qHTS screen for small molecules that induce genotoxicity in human embryonic kidney (HEK293T) cells expressing luciferase-tagged ELG1; HEK293T ELG1-luciferase reporter, luminescence, 16 h; Potency, µM (series often up to 46 µM), inactives show at the highest dose activity change, positive = activation, most hits filed as activators; 1.3% of 330,000 active; also: % of control where 0% means no effect; nearly all actives have a fitted effect of over 60% in size
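DMSO vehicle served as control against compound-treated ELG1-luciferase HEK293T cells; exposure lasted 16 hr at 37 °C and 5% CO2, followed by ONE-Glo luminescence detection after 30 min.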
ELG1 DNA repair: qHTS screen for small molecules that inhibit ELG1-dependent DNA repair in human embryonic kidney (HEK293T) cells expressing luciferase-tagged ELG1 | HEK293T ELG1-luciferase reporter, luminescence, 16 h; DNA damage induced by 5-fluorouridine | Potency, µM (highest dose often 46.1 µM), without a hit: at the highest dose activity change, negative = inhibition, usual class: inhibitors | 2.3% of 330,000 active; also: % is scaled to controls: 0 for no effect and ±100 for the full control effect; nearly all actives have a fitted effect of over 55% in size
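Reporter activity after DNA damage by 5-fluorouridine is monitored. Compound-treated cells incubate 16 hr at 37 °C, then ONE-Glo is added for 30 min before luminescence reading.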
Rab9 prom act: qHTS Assay for Rab9 Promoter Activators; Huh7 Rab9 promoter-luciferase reporter, luminescence, 24 h; Potency, µM (series often up to 9.22 µM), without a hit: at the highest dose activation, negative = inhibition, actives largely listed as activators; 2.8% of 320,000 active; AID 485297, 2010; also: % of control where 0% means no effect; nearly all actives have a fitted effect of over 60% in size
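Stable Rab9-luc Huh7, 1500 cells/well, 2 h settle; cmpd in DMSO, 24 h, 37 °C/5% CO2; luciferase reagent 10 min RT; luminescence.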
NPC1 prom act: qHTS Assay for NPC1 Promoter Activators | Huh7 NPC1 promoter luciferase reporter, 24 h | 2.4% of 320,000 active | AID 485313, 2010 | Potency, µM (highest dose often 9.22 µM), for inactives: at the top dose activation, most hits filed as activators; also: % of control where 0% means no effect; nearly all actives have a fitted effect of over 60% in size
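Stably transfected Huh7 (NPC1 promoter→luciferase), 1500 cells/well in Opti-MEM + 10% FBS, 2 h settle, then compound 24 h at 37 °C. Luminescence after 10 min with Amplite reagent.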
ELG1 FLuc counter: qHTS screen for small molecules that inhibit ELG1-dependent DNA repair: Hit Confirmation in Cell-Based Luciferin Assay | shares compounds with ELG1 DNA repair | cell-free firefly luciferase luminescence counter-screen, ViewLux | Potency, µM (top dose mostly 46.1 µM), without a hit: top-dose activity change, negative = inhibition, actives largely listed as inhibitors | 3% of 350 active; also: % is scaled to controls: 0 for no effect and ±100 for the full control effect
ELG1 Luc conf: HTS assay for small molecules that inhibit ELG1-dependent DNA repair in human embryonic kidney (HEK293T) cells expressing luciferase-tagged ELG1: Hit Confirmation. 68% of 670 active. HEK293T ELG1-luciferase levels, luminescence; cells co-treated with 5-fluorouridine. AID 624248, 2012. shares compounds with ELG1 DNA repair. Potency, µM (doses to about 46.1 µM), for the others: top-dose activity change, negative = inhibition, actives largely listed as inhibitors; also: % is scaled to controls: 0 for no effect and ±100 for the full control effect; nearly all actives have a fitted effect of over 55% in size
ELG1-Luc MMS: inhibits ELG1-dependent repair under MMS stimulation in HEK293T cells. shares compounds with ELG1 DNA repair. HEK293T luciferase-tagged ELG1 level, MMS stimulated. Potency, µM (top dose mostly 46.1 µM), for inactives: at the top dose activity change, negative = inhibition, hits mostly inhibitors. 53% of 670 active. AID 624249; also: % is scaled to controls: 0 for no effect and ±100 for the full control effect; nearly all actives have a fitted effect of over 60% in size
ELG1 5-FU: qHTS screen for small molecules that inhibit ELG1-dependent DNA repair: Hit Confirmation with 5FU Viability; shares compounds with ELG1 DNA repair; cell viability with 5-FU, ELG1-dependent repair; Potency, µM (highest dose often 46.1 µM), without a hit: at the top dose activity change, negative = viability loss, hits mostly cytotoxic; 670 tested, under 10 active; AID 624250, 2012;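 also: ELG1-luc HEK293T cells cotreated with 5-fluorouridine at 10 µM final; viability measured 16 h after compound addition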
ELG1 MMS cell: qHTS screen for small molecules that inhibit ELG1-dependent DNA repair: Hit Confirmation with MMS Viability; Potency, µM (titrated, usually from 46.1 µM), for the others: at the highest dose activity change, negative = viability loss, hits mostly cytotoxic; 33% of 670 active; shares compounds with ELG1 DNA repair; Cell viability with MMS, ELG1-dependent DNA repair;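 also: ELG1-luc HEK293T cells co-treated with 10 µM MMS; viability read 16 h after compound addition; % is scaled to controls: 0 for no effect and ±100 for the full control effect; nearly all actives have a fitted effect of over 60% in size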
Cell viab unstim: qHTS screen for small molecules that inhibit ELG1-dependent DNA repair: Hit Confirmation with Unstimulated Viability Assay; shares compounds with ELG1 DNA repair; cell viability counter-screen, unstimulated, luminescence; Potency, µM (series often up to 45.9 µM), for the others: at the highest dose activity change, negative = loss of viability, hits mostly cytotoxic; 8% of 900 active;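 also: compound exposure lasted 16 hours before reading; % is scaled to controls: 0 for no effect and ±100 for the full control effect; nearly all actives have a fitted effect of over 55% in size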
FLuc biochem: qHTS screen for small molecules that inhibit ELG1-dependent DNA repair: Hit Confirmation in Biochemical Luciferin Assay | shares compounds with ELG1 DNA repair | purified firefly luciferase, luminescence counter-screen | Potency, µM (series often up to 57.5 µM), for inactives: at the highest dose activity, negative = inhibition, actives largely listed as inhibitors | 10% of 350 active; also: % is scaled to controls: 0 for no effect and ±100 for the full control effect
Starred values were filed as active, the others as inactive; ? = inconclusive; · = no result given; ! = a repeat was not active. Compounds with a hit are over-represented: about 9.2% of the library has one in this group of screens. Calls follow the shape of the dose curve; as a rule, active = well fitted curve in the direction sought with a large enough effect; inconclusive = small, poorly fitted or top-dose-only effect, or another doubt; inactive = no such curve, though single readings can be large; an effect the other way counts as inactive or inconclusive. Potency is read from the fitted curve at half-maximal effect.

SMILES	SMN2 splice up	FLuc modulator	ELG1 genotox	ELG1 DNA repair	Rab9 prom act	NPC1 prom act	ELG1 FLuc counter	ELG1 Luc conf	ELG1-Luc MMS	ELG1 5-FU	ELG1 MMS cell	Cell viab unstim	FLuc biochem
CCOC(=O)c1cc2nc(-c3ccccc3)cc(C)n2n1	·	5%	-2%	-5%	2%	-2%	·	·	·	·	·	·	·
C/C(Cl)=C\Cn1c(NCCc2ccccc2)nc2c1c(=O)n(C)c(=O)n2C	-64%	-6%	-13%	5.2µM*	-34%	-25%	-9%	13µM*	5µM*	-1%	?	?	-1%
COc1ccc(OC(=O)c2ccc(Cl)cc2)c(C(C)=O)c1	·	?	15%	?	-3%	-5%	·	·	·	·	·	·	·
S=c1[nH]nc(C2CCCCC2)n1/N=C/c1ccncc1	-37%	-3%	-23%	1.2µM*	16%	23%	·	2.5µM*	11µM*	-3%	-5%	-4%	·
Cc1cn(C2OC(COC(=O)c3ccccc3)C(OC(=O)c3ccccc3)C2OC(=O)c2ccccc2)c(=O)[nH]c1=O (centres undefined)	16%	-2%	-3%	4.6µM*	2%	4%	·	3.1µM*	-19%	?	?	6%	·
CCc1ccc(S(=O)(=O)c2cn(C)c3cc(N4CCC(C)CC4)c(F)cc3c2=O)cc1	·	-2%	·	·	·	·	·	·	·	·	·	·	·
CC(=O)c1cccc(NC(=O)COc2cc3oc(=O)c(CC(C)O)c(C)c3cc2Cl)c1 (centres undefined)	-25%	4%	-4%	4.1µM*	1%	3%	·	6.3µM*	22µM*	?	0%	?	·
Cc1cc(C(=O)OCC(=O)NCc2ccco2)c(C)n1-c1ccc(F)cc1	-13%	-19%	-4%	5%	-18%	-19%	·	·	·	·	·	·	·
CN(C)c1nc2c(c(=O)[nH]c(=O)n2C)n1CCCc1ccccc1	·	-2%	10%	-1%	3%	0%	·	·	·	·	·	·	·
COc1ccc(/C=C/C(=O)c2c(O)c(OC)c3occc3c2OC)cc1	·	?	-5%	3%	-1%	-6%	·	·	·	·	·	·	·
O=C(O)CCC(=O)OCCCc1cc2ccccc2c(=O)o1	·	·	0%	?	·	·	·	·	·	·	·	·	·
CCCn1c(N2CCN(CC(=O)c3c(C)n(C)c4ccccc34)CC2)nc2c1c(=O)[nH]c(=O)n2C	-7%	0%	-4%	7.3µM*	13%	4%	3%	3.2µM*	?	?	1%	-10%	2%
Cc1cc(N2CCN(C)CC2)nc2ccc(NC(=S)N3CCN(c4ccc(F)cc4)CC3)cc12	-22%	0%	-3%	-14%	-10%	-8%	·	·	·	·	·	·	·
COc1cc(NC(=O)Cn2nnnc2-c2ccccc2F)cc(OC)c1OC	6%	-1%	·	·	·	·	·	·	·	·	·	·	·
COc1ccc(S(=O)(=O)Nc2cccc3cccnc23)c([N+](=O)[O-])c1	·	·	·	·	·	·	·	·	·	·	·	?	·
Cc1ccc(N2CN=c3s/c(=C\c4cccnc4)c(=O)n3C2)cc1	1%	-13%	-10%	2.3µM*	10%	19%	-13%	?	?	1%	1%	?	-19%
COc1ccccc1CN(Cc1nc2ccccc2c(=O)[nH]1)S(=O)(=O)c1ccc2ccccc2c1	-39%	1%	-18%	3.7µM*	2%	-4%	·	7.9µM*	6.3µM*	?	16µM*	18µM*	·
O=C(CCC(=O)Nc1ccc(F)cc1)N/N=C/c1cccnc1	·	1%	-1%	-1%	0%	-3%	·	·	·	·	·	·	·
CN(C)c1ccnc2sc3c(=O)n(-c4ccccc4)cnc3c12	17%	0%	-13%	12µM*	0%	1%	12%	16µM*	?	14%	0%	?	-10%
COc1ccc(CCc2nnc(CCC(=O)N(C)Cc3ccnc4ccccc34)o2)cc1	·	-16%	-2%	?	-21%	-16%	·	?	7.1µM*	-7%	6.3µM*	?	·
Cc1ccc(NC(=O)c2ccc(OC(=O)c3cc4ccccc4o3)cc2)cc1	10µM*	-14%	3.2µM*	?	2µM*	3.5µM*	65%	·	·	·	·	-1%	?
Cc1nn(-c2ccccc2)c(N2CCCC2)c1/C=N/NC(=O)c1cc(-c2cccnc2)nc2ccccc12	-26%	1%	-9%	4.6µM*	-10%	-3%	·	8.9µM*	28µM*	6%	-11%	?	·
CCN1CCN(C(=O)C2(NC(=O)Nc3ccccc3Cl)CCCCC2)CC1	-19%	6%	5%	-4%	-2%	-6%	·	·	·	·	·	·	·

Assay outcomes: PubChem, National Center for Advancing Translational Sciences (NCATS)
